Assay results reported in PubChem BioAssay AID504652 (National Center for Advancing Translational Sciences (NCATS), 2011).
Among all 360,000 compounds or so, about 11,000 (3.1%) were called active. No stated cut-off is given here; in the data, active means activity change below about -30%; inactive means the rest. The entries come from a sample that favours actives as a whole.

Target: D(1A) dopamine receptor (Homo sapiens) (UniProt P21728)
Assay: Antagonist of Human D 1 Dopamine Receptor: qHTS
Settings: HEK293 TREx D1 cells, calcium flux, dopamine EC80; at 10 µM; stronger effect = lower value
In short: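 Calcium flux readout: force-coupled, inducible Hek293 Trex D1 line, cells induced overnight at 30 C with tetracycline, dye-loaded 30–90 min at RT. Antagonism scored against EC80 dopamine challenge given 180 s after compound.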
On the % scale 0 is the no-effect control and ±100 the full control effect.

Sequence of D(1A) dopamine receptor (Homo sapiens) (P21728 whole entry, looked up): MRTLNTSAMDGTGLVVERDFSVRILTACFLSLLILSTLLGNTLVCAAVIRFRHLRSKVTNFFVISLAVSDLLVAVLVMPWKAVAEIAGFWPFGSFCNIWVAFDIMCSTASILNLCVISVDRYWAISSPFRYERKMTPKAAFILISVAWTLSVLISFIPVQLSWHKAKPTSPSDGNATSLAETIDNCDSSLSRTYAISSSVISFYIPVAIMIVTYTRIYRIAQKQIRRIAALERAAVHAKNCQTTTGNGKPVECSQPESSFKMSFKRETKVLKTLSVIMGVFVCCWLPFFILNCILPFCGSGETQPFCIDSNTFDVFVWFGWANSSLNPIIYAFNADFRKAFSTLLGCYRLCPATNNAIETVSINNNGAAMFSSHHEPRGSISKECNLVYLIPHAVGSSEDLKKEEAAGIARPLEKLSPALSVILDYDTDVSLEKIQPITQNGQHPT

Question: How did the activity change, negative = inhibition turn out when `CCOC(=O)CSc1nnc(CNc2nc(-c3ccccc3)cs2)n1C` was run?
Answer: Its activity change, negative = inhibition is -37.1% (active).

Question: With `CC(C)CNC(=S)Nc1ccc(F)cc1` as the compound, how does the activity change, negative = inhibition read?
Answer: The activity change, negative = inhibition was 12.4% (inactive).

Question: For `COc1ccc(O)c(C(=O)c2cnc3onc(C(C)C)c3c2)c1`, which activity change, negative = inhibition is on record?
Answer: Its activity change, negative = inhibition is -33.3% (active).

Question: `Cc1cc(C)cc(NC(=O)CSc2nc3nccnc3c(=O)n2CCc2c[nH]c3ccccc23)c1` was tested. Which activity change, negative = inhibition did it give?
Answer: Its activity change, negative = inhibition is 1.93% (inactive).

Question: `COc1cccc(C2C(C(=O)Nc3ccc(C)cc3C)=C(C)Nc3c(C(=O)Nc4ccccc4)cnn32)c1` (stereo unspecified) was tested. Which activity change, negative = inhibition did it give?
Answer: The activity change, negative = inhibition was 0.0774% (inactive).

Question: For `O=S(=O)(c1ccc(C2CCCCC2)cc1)N1CCN(c2ccc(Cl)c(Cl)c2)CC1`, which activity change, negative = inhibition is on record?
Answer: The activity change, negative = inhibition was 14.7% (inactive).

Question: `O=C(CSCc1cnn(-c2ccccc2)c1-n1cccc1)NCc1ccccc1Br` was tested. Which activity change, negative = inhibition did it give?
Answer: Its activity change, negative = inhibition is 7.2% (inactive).

Question: With `CCOc1ccc(CCNC(=O)c2ccc3c(c2)sc2nc(-c4ccc(F)cc4)cn23)cc1OCC` as the compound, how does the activity change, negative = inhibition read?
Answer: Its activity change, negative = inhibition is 0.197% (inactive).

Question: Which activity change, negative = inhibition does the source give for `Cc1ccccc1CSCCNC(=O)C1CCN(S(=O)(=O)Cc2ccccc2)CC1` here?
Answer: The activity change, negative = inhibition was -13.9% (inactive).

Question: With `O=C(NC1CCCCC1)c1ccc2c(c1)N(Cc1ccc(Cl)cc1)C(=O)c1ccccc1S2=O` (stereo unspecified) as the compound, how does the activity change, negative = inhibition read?
Answer: Its activity change, negative = inhibition is -15.6% (inactive).

Question: With `O=C(Nc1ccc(Br)cc1)c1cc2nc(-c3ccccc3)cc(-c3ccccc3)n2n1` as the compound, how does the activity change, negative = inhibition read?
Answer: The activity change, negative = inhibition was -10.1% (inactive).

Question: `O=S(=O)(c1ccc(Cl)cc1)c1nnn2c1nc(NC1CCCC1)c1sccc12` was tested. Which activity change, negative = inhibition did it give?
Answer: Its activity change, negative = inhibition is -19.7% (inactive).

Question: Which activity change, negative = inhibition does the source give for `CCOC(=O)[C@@H]1[C@H]2COc3cc(OC)ccc3[C@H]2N2C(=O)N(c3ccc(F)cc3)C(=O)[C@]12C` here?
Answer: The activity change, negative = inhibition was -0.628% (inactive).

Question: `COc1cccc(CNC(=O)CCc2nc(-c3ccc(C)cc3)no2)c1` was tested. Which activity change, negative = inhibition did it give?
Answer: Its activity change, negative = inhibition is -1.26% (inactive).

Question: How did the activity change, negative = inhibition turn out when `CCOC(=O)c1cc2c(=O)n3ccccc3nc2n(CCCOC)c1=NC(=O)C(C)Oc1ccccc1` (stereo unspecified) was run?
Answer: Its activity change, negative = inhibition is -0.513% (inactive).

Question: Which activity change, negative = inhibition does the source give for `Cc1c(Cl)cccc1NC(=O)N1CCN(C(=O)c2nsc3ccccc23)CC1` here?
Answer: Its activity change, negative = inhibition is -9.22% (inactive).

Question: With `COC(=O)c1c(C)[nH]c(C(=O)/C=C/c2ccc(Cl)cc2)c1C` as the compound, how does the activity change, negative = inhibition read?
Answer: The activity change, negative = inhibition was -47.4% (active).

Question: Which activity change, negative = inhibition does the source give for `c1ccc(C2CNCc3c2ccc2ccccc32)cc1` (stereo unspecified) here?
Answer: Its activity change, negative = inhibition is -39.2% (active).

Question: With `CC(=O)N/N=C(\C)c1ccc(Br)cc1Br` as the compound, how does the activity change, negative = inhibition read?
Answer: Its activity change, negative = inhibition is 25.3% (inactive).

Question: For `CCC(C(=O)OCC(=O)Nc1ccc(C(=O)Nc2ccc(OC)cc2)cc1)c1ccccc1` (stereo unspecified), which activity change, negative = inhibition is on record?
Answer: Its activity change, negative = inhibition is -57.6% (active).

Question: For `O=c1[nH]cnc2c1c(-c1ccccc1)cn2-c1ccc(F)cc1`, which activity change, negative = inhibition is on record?
Answer: The activity change, negative = inhibition was -39.4% (active).

Question: Which activity change, negative = inhibition does the source give for `COc1ccc(NS(=O)(=O)c2ccc(Oc3c(C#N)cccc3C#N)cc2)cc1` here?
Answer: Its activity change, negative = inhibition is -44.8% (active).

Question: `Cc1ccc2oc3c(c(=O)c2c1)C(c1ccc(O)cc1)N(Cc1ccc2c(c1)OCO2)C3=O` (stereo unspecified) was tested. Which activity change, negative = inhibition did it give?
Answer: Its activity change, negative = inhibition is 0.447% (inactive).

Question: `Cc1ccc(CNC(=O)Cn2c(=O)ccc3cc(S(=O)(=O)N4CCCC4)ccc32)cc1` was tested. Which activity change, negative = inhibition did it give?
Answer: The activity change, negative = inhibition was 3.17% (inactive).

Question: How did the activity change, negative = inhibition turn out when `CC(=O)Nc1ccc(NC(=O)CCCc2nc(-c3ccc(C(C)(C)C)cc3)no2)cc1` was run?
Answer: Its activity change, negative = inhibition is 2.77% (inactive).

Question: How did the activity change, negative = inhibition turn out when `COc1cc(C(=S)N2CCOCC2)cc(OC)c1OC(=O)c1cc([N+](=O)[O-])cc([N+](=O)[O-])c1` was run?
Answer: The activity change, negative = inhibition was -2.9% (inactive).

Question: How did the activity change, negative = inhibition turn out when `O=C(Nc1nnc(COc2ccccc2)s1)Nc1ccccc1F` was run?
Answer: Its activity change, negative = inhibition is -5.26% (inactive).

Question: `O=S(=O)(c1ccc2c(c1)OCCCO2)N1CCN(S(=O)(=O)c2c(F)cccc2F)CC1` was tested. Which activity change, negative = inhibition did it give?
Answer: Its activity change, negative = inhibition is -7.05% (inactive).

Question: For `COc1cc2nc(SCC(=O)Nc3ccccc3F)n3nc(-c4ccccc4)nc3c2cc1OC`, which activity change, negative = inhibition is on record?
Answer: Its activity change, negative = inhibition is -6.83% (inactive).

Question: With `O=C(CCCN=C1NS(=O)(=O)c2ccccc21)OCC(=O)c1ccc(F)c(F)c1` as the compound, how does the activity change, negative = inhibition read?
Answer: Its activity change, negative = inhibition is -64.4% (active).

Question: With `CCC(C(=O)Nc1cccc(Cl)c1C)n1nc(-c2ccc(C)cc2)ccc1=O` (stereo unspecified) as the compound, how does the activity change, negative = inhibition read?
Answer: The activity change, negative = inhibition was 6.67% (inactive).

Question: Which activity change, negative = inhibition does the source give for `O=c1onc(-c2c(F)cccc2F)n1-c1ccccc1Cl` here?
Answer: Its activity change, negative = inhibition is -36.4% (active).

Question: With `O=C(NCc1ccco1)c1sc2cccc(F)c2c1Cl` as the compound, how does the activity change, negative = inhibition read?
Answer: The activity change, negative = inhibition was -46.1% (active).

Question: For `Cc1ccc(S(=O)(=O)NC(N)=NCCC[C@@H](NC(=O)CNC(=O)c2ccccc2)C(=O)Nc2cc(C(F)(F)F)ccc2Cl)cc1`, which activity change, negative = inhibition is on record?
Answer: Its activity change, negative = inhibition is 4.94% (inactive).

Question: How did the activity change, negative = inhibition turn out when `O=C(CSc1cn(CC(=O)N2CCOCC2)c2ccccc12)Nc1ccccc1` was run?
Answer: The activity change, negative = inhibition was 11.6% (inactive).

Question: Which activity change, negative = inhibition does the source give for `CC(C)c1ccc(NC(=O)Cn2c3ncccc3c(=O)n2-c2ccccc2)cc1` here?
Answer: The activity change, negative = inhibition was -16.2% (inactive).

Question: Which activity change, negative = inhibition does the source give for `Cc1ccc(NC(=O)NC(=O)c2ccccc2)cc1F` here?
Answer: Its activity change, negative = inhibition is -1.14% (inactive).

Question: For `CCOC(=O)c1cccc(NC(=O)c2cc(S(=O)(=O)N3CCCC(C)C3)cn2C)c1` (stereo unspecified), which activity change, negative = inhibition is on record?
Answer: Its activity change, negative = inhibition is -6.74% (inactive).

Question: With `CCOC(=O)C1CCCN(C(=O)Cn2ncc3c(C)n(Cc4ccc(F)cc4)c(C)c3c2=O)C1` (stereo unspecified) as the compound, how does the activity change, negative = inhibition read?
Answer: Its activity change, negative = inhibition is -36.8% (active).

Question: For `O=C(OCCN=C1NS(=O)(=O)c2ccccc21)c1cccc([N+](=O)[O-])c1`, which activity change, negative = inhibition is on record?
Answer: The activity change, negative = inhibition was -6.81% (inactive).

Question: How did the activity change, negative = inhibition turn out when `Cc1ccc(SCC(=O)Nc2ccc3oc(-c4ccccc4F)nc3c2)cc1` was run?
Answer: The activity change, negative = inhibition was -5.46% (inactive).

Question: With `CCCOc1ccc(NC(=O)CC2C(=O)N(c3ccccc3)C(=O)N2Cc2ccco2)cc1` (stereo unspecified) as the compound, how does the activity change, negative = inhibition read?
Answer: Its activity change, negative = inhibition is -3.01% (inactive).

Question: With `CC(=O)c1ccc(N2CCN(C(=O)CCc3ccccc3)CC2)cc1` as the compound, how does the activity change, negative = inhibition read?
Answer: The activity change, negative = inhibition was 3.26% (inactive).

Question: For `CCOC(=O)Cn1c(=O)n(C2CCCCC2)c2nc(-c3cccc(OC)c3)nc(C(N)=O)c21`, which activity change, negative = inhibition is on record?
Answer: The activity change, negative = inhibition was 8.07% (inactive).

Question: How did the activity change, negative = inhibition turn out when `CCC(=O)NC(NCC1CCCO1)C(Cl)(Cl)Cl` (stereo unspecified) was run?
Answer: Its activity change, negative = inhibition is -13.3% (inactive).

Question: For `CCOC(=O)C1=C(c2ccccc2)Nc2ncnn2C1c1ccc(Cl)cc1` (stereo unspecified), which activity change, negative = inhibition is on record?
Answer: Its activity change, negative = inhibition is 6.82% (inactive).

Question: How did the activity change, negative = inhibition turn out when `Cn1c(=O)nc2n(-c3ccc(Br)cc3)c3cccc(Cl)c3cc-2c1=O` was run?
Answer: The activity change, negative = inhibition was -15.6% (inactive).

Question: How did the activity change, negative = inhibition turn out when `O=C(CCn1ccc2cc(S(=O)(=O)N3CCCC3)ccc21)NCc1cccc(Cl)c1` was run?
Answer: The activity change, negative = inhibition was 11.5% (inactive).

Question: Which activity change, negative = inhibition does the source give for `Cc1cccc(N2CCN(C(=O)c3ccc(Nc4nc5ccccc5n5nnnc45)cc3)CC2)c1C` here?
Answer: Its activity change, negative = inhibition is -6.91% (inactive).

Question: Which activity change, negative = inhibition does the source give for `CC(=O)c1cc(C#N)c(N2CCCCC2)nc1C` here?
Answer: The activity change, negative = inhibition was -36.9% (active).

Question: Which activity change, negative = inhibition does the source give for `Cc1ccc(C(=O)Nc2sc(Cc3ccc4c(c3)OCO4)c(C)c2C(N)=O)cc1` here?
Answer: Its activity change, negative = inhibition is 17.9% (inactive).

Question: How did the activity change, negative = inhibition turn out when `Cn1cnc([N+](=O)[O-])c1Sc1ccccc1` was run?
Answer: Its activity change, negative = inhibition is 1.72% (inactive).

Question: How did the activity change, negative = inhibition turn out when `COc1cccc(CNC(=O)Cn2ncn3c(cc4ccccc43)c2=O)c1` was run?
Answer: The activity change, negative = inhibition was 2.91% (inactive).

Question: With `CCOC(=O)Cc1ccc(NC(=O)Nc2c[nH]c(=O)[nH]c2=O)cc1` as the compound, how does the activity change, negative = inhibition read?
Answer: Its activity change, negative = inhibition is 0.423% (inactive).

Question: How did the activity change, negative = inhibition turn out when `CC(=O)NC1=NN(C(C)=O)C(C)(c2ccc(C)cc2)S1` (stereo unspecified) was run?
Answer: The activity change, negative = inhibition was 22.7% (inactive).

Question: How did the activity change, negative = inhibition turn out when `COC(=O)C1=CN(Cc2ccc(OC)cc2)C=C(C(=O)OC)C1c1ccc(O)c(OC)c1` was run?
Answer: Its activity change, negative = inhibition is 11.1% (inactive).

Question: How did the activity change, negative = inhibition turn out when `Cn1cc(CNC(=O)c2ccc(OC3CCN(Cc4ccccn4)CC3)cc2)cn1` was run?
Answer: Its activity change, negative = inhibition is -41.2% (active).

Question: Which activity change, negative = inhibition does the source give for `COc1cc(OC)c(OC)cc1/C=C/c1nc2ccccc2c(=O)n1-c1ccc(Br)c(C)c1` here?
Answer: Its activity change, negative = inhibition is 0.553% (inactive).

Question: With `Cc1cc(C=O)c(C)n1-c1ccc(NC2CCCCC2)c([N+](=O)[O-])c1` as the compound, how does the activity change, negative = inhibition read?
Answer: Its activity change, negative = inhibition is -2.05% (inactive).

Question: Which activity change, negative = inhibition does the source give for `COc1cccc(C(=O)Nc2ccc3oc(-c4ccc5ccccc5c4)nc3c2)c1` here?
Answer: The activity change, negative = inhibition was 7.96% (inactive).

Question: For `Cc1nn(-c2ccc(N3CCCCC3)nn2)c(C)c1CCC(=O)NCc1ccccc1F`, which activity change, negative = inhibition is on record?
Answer: Its activity change, negative = inhibition is -7.94% (inactive).
